# Screening data (PubChem)
# The entries come from a sample that favours hits as a whole.
# TTR transcr act: activators of transthyretin transcription | hit rate 1.3% among 92,000 | AID 1117267 | activation, % at 16.7 µM | SH-SY5Y TTR promoter Gaussia luciferase, luminescence; 100% = recombinant luciferase protein wells;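 active = activation above the mean of all tested compounds plus 3 SD, cut at about 9.5% in these data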;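 also: cells exposed to compounds for one day before reading; 0% = median of all test compound wells on the plate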
# HuH7 TTR inh: counter-screen for TTR activators: TTR transcription inhibitors in HuH7 cells | shares compounds with TTR transcr act | HuH7 TTR promoter-Gaussia luciferase reporter, luminescence | inhibition, % at 16.7 µM | hit rate 4% among 1,100;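 active = average inhibition above the solvent-only control wells' mean plus 3 SD, cut at about 15% in these data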;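 also: 0% = cells with DMSO only and 100% = cells with inhibitor control FD; inhibitors lower well luminescence so higher value means more inhibition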
# TTR up confirm: human TTR transcription activation, confirmation. shares compounds with TTR transcr act. SHSY5Y TTR promoter Gaussia luciferase, luminescence; 100% = purified Lucia enzyme wells, no cells. activation, % at 16.7 µM. 1,100 tested, under 10 active. AID 1117280;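 active = mean activation above a set limit taken from the earlier primary screen, cut at about 11% in these data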;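 also: 0% = DMSO-treated cells and 100% = recombinant Lucia luciferase without cells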
# The depositor's hits bear a star.
SMILES,TTR transcr act,others
CC(NC(=O)Cn1nc(C(F)(F)F)c2c1CCC2)c1ccccc1 (stereo not given),-1.2,
Cc1ccc2nc(NC(=O)c3ccc4c(c3)OCO4)sc2c1,-1.2,
Cc1ccccc1CN1CCCCC(NC(=O)c2ccc(F)cc2)C1=O (stereo not given),-1.9,
Cc1ccc(NC(=O)CSC2=NN3CCCC(=O)N=C3S2)c(C)c1,-0.4,
CCCCNC(=O)O[C@H]1CC[C@@]23CCCN2C(=O)CCC[C@H]3C1,1.6,
O=C(NCc1cccc(Cl)c1)c1ccc(-c2csnn2)cc1,-0.4,
Cc1ccc(NC(=O)Cc2n[nH]c(=S)n2C)cc1,10.7*,HuH7 TTR inh=-5.3;TTR up confirm=0.8
CCCn1c(=N)n(CC(=O)c2cccs2)c2ccccc21,3.6,
COc1ccc(CN(C)CCCn2ccc(N)nc2=O)cc1OC,-0.1,
O=C(c1ccoc1)N1CCN(c2cc(-c3ccco3)nc3cc(-c4ccco4)nn23)CC1,-1.8,
O=C(Cc1n[nH]c(=O)c2ccccc12)Nc1ccc(-c2nnc3n2CCCCC3)cc1,1.3,
Cc1cccc(NC(c2ccc(O)cc2)c2ccc3ccc(C)nc3c2O)n1 (stereo not given),15.1*,HuH7 TTR inh=20.1*;TTR up confirm=-0.4
COC[C@@H]1CCCN1c1cccc2c1S(=O)(=O)N1CC[C@H](C1)O2,-0.1,
C[C@H]1[C@@H](OC(=O)Nc2cccc(Cl)c2)CC[C@@]23CCCN2C(=O)CCC[C@@H]13,-0.5,
Cc1ccc(N/C=C2\CCCCC2=O)c(C)c1,1.8,
N#Cc1ccc(-c2cccnc2)nc1SCC(N)=O,0.8,
C=CCCC1CN(Cc2ccc(OC)cc2)S(=O)(=O)c2c(Oc3ccc(C(C)C)cc3)cccc2O1 (stereo not given),3.2,
CN(CC(=O)Nc1cccc(F)c1)C(=O)c1ccc(OCC2CCCO2)cc1 (stereo not given),-0.3,
Cn1c(=O)c2[nH]c(SCc3cccnc3)nc2n(C)c1=S,0.6,
O=C(O)C1(C(=O)O)CCCC1,1.5,
NS(=O)(=O)c1ccc(Cc2ncc(C(F)(F)F)cc2Cl)s1,1.2,
O=C1CCCC/C1=C/Nc1cccc(C(F)(F)F)c1,0.1,
CC(C)(C)OC(=O)CNC(=O)c1nc[nH]c1C(=O)N1CCN(c2ccccc2)CC1,3.1,
CCn1c(SCc2nc3ccccc3s2)nnc1-c1cccs1,15.2*,HuH7 TTR inh=-22.7;TTR up confirm=0.2
c1ccc(-c2cccc(CNc3nc(-c4ccccn4)nnc3-c3ccccc3)c2)cc1,-3.5,
SMILES,TTR transcr act,others
O=C1CCCN2N=C(SCC(=O)Nc3nccs3)SC2=N1,-0.6,
Cc1cccc(C(=O)Nc2c(-c3ccccc3)nc3ncccn23)c1,-0.7,
Cc1ccccc1CN1CCCCC(NC(=O)c2cccc(F)c2)C1=O (stereo not given),-1.1,
O=C1CCCc2c1cc(C(=O)O)c(=O)n2-c1ccccc1,1.5,
COc1cc(NC(=O)C2(C)CCCN2C(=O)C(C)C)cc(OC)c1OC (stereo not given),1.4,
Fc1ccccc1CSc1nnc(-c2cccs2)o1,-1.1,
COc1ccc(OCC(=O)Nc2ccccc2OC)cc1,5.5,
CC(=C\C=O)/C(C)=C/CC[C@@H]1O[C@@H]2C[C@@H]3O[C@](C)(C[C@H]4C[C@H](O)[C@@H]5O[C@@H]6C[C@H](O)[C@@H](C)O[C@@]6(C)CC[C@H]5O4)[C@@H](O)CC[C@@]3(C)O[C@H]2[C@@H](O)[C@@H]1C,0.6,
CC(C)(C)NC(=O)[C@@H](c1cccnc1)N(C(=O)c1ccco1)c1ccc(C(C)(C)C)cc1,5.3,
On1c(-c2ccccc2)nc2ccccc21,11.4*,HuH7 TTR inh=-8.1;TTR up confirm=-0.5
COc1ccc(CNC(=O)O[C@H]2CC[C@@]34CCCN3C(=O)CCC[C@H]4[C@H]2C)cc1,-1.6,
Cc1ccc(NS(=O)(=O)c2ccc(C(=O)NCCN3CCOCC3)cc2)cc1,15.1*,HuH7 TTR inh=-9.7;TTR up confirm=0.8
C#CCNC(=O)C1=C[C@@H](C2CC2)C[C@@H](OCCCCO)O1,1.4,
CCC[C@H]1[C@@H](OC(=O)NCc2ccc(Cl)c(Cl)c2)CC[C@@]23CCCN2C(=O)CCC[C@@H]13,-2.9,
Cc1ccc(NC(=O)CSc2nnc(CN3CCOCC3)n2-c2ccccc2)cc1,-0.7,
CCC(C)[C@H](NC(=O)[C@H](Cc1ccccc1)NC(=O)OC(C)(C)C)C(=O)NCc1ccccc1Br (stereo not given in full),2.1,
CNc1nc(N)c([N+](=O)[O-])c(Nc2cccc(Br)c2)n1,0.6,
Brc1ccc(-c2csc(N3CCNCC3)n2)cc1,1.1,
O=C(O)CC1(C(=O)O)CCCC1,-1.8,
COc1cc(NS(=O)(=O)c2ccc(NC(=S)NC(C)=O)cc2)nc(OC)n1,17.2*,HuH7 TTR inh=-19.6;TTR up confirm=-0.8
CC(C)(C)c1cc(C(=O)CCN2CCOCC2)cc(C(C)(C)C)c1O,-3.5,
COc1ccc(CNS(=O)(=O)c2cc(Cl)ccc2N2CC[C@@H](O)C2)cc1,-1.7,
Cc1ccc(C(=O)OCC(=O)NCc2ccc(F)cc2)o1,5.3,
CCCCOC(=O)C1=C(C)Nc2ncnn2C1c1cc(OC)ccc1OC (stereo not given),0.9,
CC(C)(C)c1nnc(NS(=O)(=O)c2cc(Cl)ccc2Cl)s1,2.0,
SMILES,TTR transcr act,others
CC(C)CN1C[C@@H]2CSCCS(=O)(=O)N2C1=O,1.3,
CC(C)c1cc(-c2cc(-c3ccc(Cl)cc3)on2)nc(NC2CCCC2)n1,0.2,
CCn1c(=O)cc(OCC(=O)Nc2nc(C)cs2)c2ccccc21,10.6*,HuH7 TTR inh=-23.3;TTR up confirm=-0.3
CCOC(=O)C1C(=O)CC(C)(O)C(C(=O)OCC)C1c1ccc(OC)cc1 (stereo not given),-1.4,
CC(Oc1ccccc1)C(=O)N1CCCc2ccccc21 (stereo not given),10.2*,HuH7 TTR inh=-16.2;TTR up confirm=0.7
CC(=O)c1ccc(-c2cc(C(C)=O)c3n(c2=O)CCC3)cc1,1.2,
O=C(Nc1ccccc1)Nc1csc2ccccc12,-0.7,
CCOC(=O)[C@]12CCCC=C1N(CCCOC)C(=O)[C@@H]2CC(=O)NCc1cccs1,1.6,
Nc1nnc(CCS(=O)(=O)c2cc(Cl)ccc2Cl)s1,23.5*,HuH7 TTR inh=-8.4;TTR up confirm=-0.6
Cc1ccc(S(=O)(=O)N2CCNC(=O)C2)c(C)c1,6.5,
CC(=O)c1cc(C#N)c(Oc2ccccc2)nc1C,-2.3,
O=C(Cc1cccs1)N/N=C/c1ccccn1,15.3*,HuH7 TTR inh=-10.5;TTR up confirm=-0.5
